Laboratory results as given in PubChem BioAssay (NCI).
This is part of a sample that, as a whole, favours compounds with a hit. Of some 79,000 tested, about 15% had one in any assay. Active and inactive are the calls of the source. No stated cut-off is given here; in the data, active means growth inhibition above about 70%; inactive means the rest.

Tests used:
[1] = NCI Yeast Anticancer Drug Screen. Data for the rad52 strain (AID 147);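 further: 0% = growth of vehicle-treated control cultures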; settings: S. cerevisiae rad52 mutant growth inhibition, stronger effect = higher value
In short: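 Measured: yeast growth inhibition. System: strain with a defined DNA damage repair alteration. Reference: vehicle-treated control cultures.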

[2] = NCI Yeast Anticancer Drug Screen. Data for the wt1 strain (AID 149);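 further: 0% = growth of vehicle-treated wt1 cultures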; settings: S. cerevisiae wt1 strain (SPY 50644) growth inhibition, stronger effect = higher value
In short: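 Vehicle-normalised growth inhibition; strain wt1; compound exposure.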

[3] = NCI Yeast Anticancer Drug Screen. Data for the rad50EPP+ strain (AID 151);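 further: 0% = growth of vehicle-treated control cultures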; settings: S. cerevisiae rad50 mutant strain, stronger effect = higher value
In short: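 One strain with a rad50 alteration (rad50EPP+) was compound-treated, its growth then compared to that of vehicle controls.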

[4] = NCI Yeast Anticancer Drug Screen. Data for the mgt1 strain (AID 153); settings: S. cerevisiae mgt1 mutant growth inhibition, stronger effect = higher value
In short: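 After exposure of the mgt1 yeast mutant to compound, growth was measured and reported as inhibition compared with vehicle controls.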

[5] = NCI Yeast Anticancer Drug Screen. Data for the rad50 strain (AID 155);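 further: 0% = growth of vehicle-only cultures of the same strain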; settings: S. cerevisiae rad50 strain growth inhibition, stronger effect = higher value
In short: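 A DNA repair-deficient yeast mutant serves as the test organism; compound-induced growth inhibition is calculated against vehicle-treated cells.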

[6] = NCI Yeast Anticancer Drug Screen. Data for the mec2-1 strain (AID 157); settings: S. cerevisiae mec2-1 strain, stronger effect = higher value
In short: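 Test agents were screened against the mec2-1 yeast strain, with defined DNA repair or cell cycle alteration. Growth was scored as inhibition against vehicle-only controls.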

[7] = NCI Yeast Anticancer Drug Screen. Data for the rad14 strain (AID 159);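 further: 0% = growth of vehicle-treated control cultures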; settings: S. cerevisiae rad14 strain growth inhibition, stronger effect = higher value
In short: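 Vehicle-treated cultures served as the baseline for growth inhibition of a DNA repair-mutant yeast strain exposed to each compound.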

[8] = NCI Yeast Anticancer Drug Screen. Data for the sgs1 mgt1 strain (AID 161);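 further: 0% = growth of cultures given vehicle only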; settings: S. cerevisiae sgs1 mgt1 strain, stronger effect = higher value
In short: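 Mutant yeast exposed to compound; growth scored against vehicle-only wells.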

[9] = NCI Yeast Anticancer Drug Screen. Data for the CLN2oe strain (AID 163);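 further: 0% = growth of vehicle-only control cultures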; settings: S. cerevisiae CLN2oe strain, stronger effect = higher value
In short: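 Here, growth inhibition in a cell-cycle-altered yeast strain after compound exposure was quantified against vehicle control growth.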

[10] = NCI Yeast Anticancer Drug Screen. Data for the cln2 rad14 strain (AID 165);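 further: 0% = growth equal to vehicle treated cultures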; settings: S. cerevisiae cln2 rad14 strain, stronger effect = higher value
In short: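 Growth of compound-exposed yeast (cln2 rad14 genotype) measured and expressed as inhibition relative to vehicle.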

[11] = NCI Yeast Anticancer Drug Screen. Data for the bub3 strain (AID 167); settings: S. cerevisiae bub3 mutant strain, stronger effect = higher value
In short: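 Inhibition values come from growth of compound-treated mutant yeast normalised to vehicle-treated controls.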

[12] = NCI Yeast Anticancer Drug Screen. Data for the wt2 strain (AID 169);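 further: 0% = growth of vehicle-treated yeast cultures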; settings: S. cerevisiae wt2 strain growth inhibition, stronger effect = higher value
In short: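 Genetically defined yeast strains from a DNA-repair/cell-cycle panel were used. Compound-exposed yeast growth was measured, and the inhibition was calculated relative to vehicle treatment.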

[13] = NCI Yeast Anticancer Drug Screen. Data for the mlh1 strain (AID 171);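 further: 0% = growth of vehicle-treated control cultures of the same strain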; settings: S. cerevisiae mlh1 strain growth inhibition, stronger effect = higher value
In short: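 Here the genetically defined yeast mutant is grown with each compound, and the extent to which its growth falls below that of vehicle-exposed cells is reported.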

[14] = NCI Yeast Anticancer Drug Screen. Data for the sgs1 strain (AID 173);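 further: 0% = growth of vehicle-only control cultures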; settings: S. cerevisiae sgs1 mutant, stronger effect = higher value
In short: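 Relative growth inhibition, referenced to vehicle, was determined in a yeast strain with a defined alteration affecting DNA damage repair or cell cycle control after compound exposure.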

[15] = NCI Yeast Anticancer Drug Screen. Data for the mlh1 rad18 strain (AID 175); settings: S. cerevisiae mlh1 rad18 strain growth inhibition, stronger effect = higher value
In short: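 In this whole-cell yeast screen, a strain with altered DNA damage repair is challenged with compound, and its growth is measured against matched vehicle-treated controls.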

[16] = NCI Yeast Anticancer Drug Screen. Data for the rad18 strain (AID 177); settings: S. cerevisiae rad18 mutant growth inhibition, stronger effect = higher value
In short: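 Screen uses a yeast strain with a defined lesion in DNA damage repair; compound effect is read as loss of growth compared to untreated vehicle cultures.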

[17] = at 5.0 µM (retest, dose inferred, filed as 0.5)
[18] = at 50.0 µM (retest, dose inferred, filed as 5.0)

Measured: growth inhibition

C/C(=N\NC(=S)N1CCCCC1)c1cccc(C)n1
inactive: [1]; at 1.2 µM -4% | [2]; at 1.2 µM 41% | [3]; at 1.2 µM -8% | [3]; at 3.7 µM 38% | [4]; at 1.2 µM 49% | [5]; at 1.2 µM 23% | [6]; at 1.2 µM 39% | [7]; at 1.2 µM 45% | [9]; at 1.2 µM 50% | [11]; at 1.2 µM 21% | [12]; at 1.2 µM -10% | [13]; at 1.2 µM 1% | [14]; at 1.2 µM 9% | [16]; at 1.2 µM 7%
active: [1]; at 3.7 µM 91% | [1]; at 11.0 µM 97% | [1]; at 33.0 µM 99% | [1]; at 100.0 µM 99% | [2]; at 3.7 µM 95% | [2]; at 11.0 µM 98% | [2]; at 33.0 µM 99% | [2]; at 100.0 µM 99% | [3]; at 11.0 µM 95% | [3]; at 33.0 µM 99% | [3]; at 100.0 µM 99% | [4]; at 3.7 µM 94% | [4]; at 11.0 µM 99% | [4]; at 33.0 µM 99% | [4]; at 100.0 µM 98% | [5]; at 3.7 µM 94% | [5]; [17] 89% | [5]; at 11.0 µM 98% | [5]; at 33.0 µM 98% | [5]; [18] 100% | [5]; at 50.0 µM 89.7% | [5]; at 100.0 µM 98% | [6]; at 3.7 µM 92% | [6]; [17] 86% | [6]; at 11.0 µM 96% | [6]; at 33.0 µM 99% | [6]; [18] 100% | [6]; at 50.0 µM 92.2% | [6]; at 100.0 µM 99% | [7]; at 3.7 µM 97% | [7]; at 11.0 µM 99% | [7]; at 33.0 µM 100% | [7]; at 100.0 µM 99% | [8]; [17] 81% | [8]; [18] 99% | [8]; at 50.0 µM 85.8% | [9]; at 3.7 µM 94% | [9]; at 11.0 µM 99% | [9]; at 33.0 µM 100% | [9]; at 100.0 µM 99% | [10]; [17] 93% | [10]; [18] 99% | [10]; at 50.0 µM 90.7% | [11]; at 3.7 µM 87% | [11]; [17] 93% | [11]; at 11.0 µM 99% | [11]; at 33.0 µM 99% | [11]; [18] 99% | [11]; at 50.0 µM 89.2% | [11]; at 100.0 µM 99% | [12]; at 3.7 µM 94% | [12]; at 11.0 µM 97% | [12]; at 33.0 µM 98% | [12]; at 100.0 µM 99% | [13]; at 3.7 µM 92% | [13]; at 11.0 µM 96% | [13]; at 33.0 µM 96% | [13]; at 100.0 µM 96% | [14]; at 3.7 µM 91% | [14]; at 11.0 µM 98% | [14]; at 33.0 µM 98% | [14]; at 100.0 µM 98% | [15]; [17] 81% | [15]; [18] 99% | [15]; at 50.0 µM 86.2% | [16]; at 3.7 µM 90% | [16]; at 11.0 µM 98% | [16]; at 33.0 µM 98% | [16]; at 100.0 µM 97%

C[S+](C)C1(c2ccccc2)C(=O)c2ccccc2C1=O
inactive: [1]; at 1.2 µM 8% | [1]; at 3.7 µM 11% | [1]; at 11.0 µM 20% | [1]; at 33.0 µM 35% | [2]; at 1.2 µM 1% | [2]; at 3.7 µM 2% | [2]; at 11.0 µM 1% | [2]; at 33.0 µM 3% | [2]; at 100.0 µM 12% | [3]; at 1.2 µM 1% | [3]; at 3.7 µM 3% | [3]; at 11.0 µM 9% | [3]; at 33.0 µM 36% | [4]; at 1.2 µM 2% | [4]; at 3.7 µM 1% | [4]; at 11.0 µM 4% | [4]; at 33.0 µM 3% | [4]; at 100.0 µM 36% | [5]; at 1.2 µM 1% | [5]; at 3.7 µM 7% | [5]; [17] 7% | [5]; at 11.0 µM 18% | [5]; at 33.0 µM 42% | [6]; at 1.2 µM 3% | [6]; at 3.7 µM 0% | [6]; [17] -9% | [6]; at 11.0 µM 0% | [6]; at 33.0 µM 11% | [6]; [18] 1% | [6]; at 50.0 µM -11.7% | [6]; at 100.0 µM 30% | [7]; at 1.2 µM 1% | [7]; at 3.7 µM 0% | [7]; at 11.0 µM 2% | [7]; at 33.0 µM 6% | [7]; at 100.0 µM 22% | [8]; [17] 6% | [8]; [18] 6% | [8]; at 50.0 µM 1.35% | [9]; at 1.2 µM 1% | [9]; at 3.7 µM 2% | [9]; at 11.0 µM 8% | [9]; at 33.0 µM 13% | [9]; at 100.0 µM 26% | [10]; [17] 6% | [10]; [18] 10% | [10]; at 50.0 µM 9.8% | [11]; at 1.2 µM 1% | [11]; at 3.7 µM 2% | [11]; [17] -7% | [11]; at 11.0 µM 2% | [11]; at 33.0 µM 8% | [11]; [18] 10% | [11]; at 50.0 µM 35.9% | [11]; at 100.0 µM 30% | [12]; at 1.2 µM 2% | [12]; at 3.7 µM -1% | [12]; at 11.0 µM 0% | [12]; at 33.0 µM 6% | [12]; at 100.0 µM 32% | [13]; at 1.2 µM 1% | [13]; at 3.7 µM -1% | [13]; at 11.0 µM 0% | [13]; at 33.0 µM 7% | [13]; at 100.0 µM 30% | [14]; at 1.2 µM -1% | [14]; at 3.7 µM -2% | [14]; at 11.0 µM -1% | [14]; at 33.0 µM 16% | [14]; at 100.0 µM 52% | [15]; [17] 10% | [15]; [18] 10% | [15]; at 50.0 µM 27.9%
active: [1]; at 100.0 µM 73% | [3]; at 100.0 µM 72% | [5]; [18] 76% | [5]; at 50.0 µM 77% | [5]; at 100.0 µM 72%
